Measurements taken from the supplement of paper PMC11732987, “Enantioselective OTUD7B fragment discovery through chemoproteomics screening and high-throughput optimisation” (Communications Chemistry, 2025).

Key:
Assay in all cases: log2 ratio of Biotin-Ahx-Ub-VS probe labelling (fragment/DMSO); higher = less target engagement (more negative = stronger competition), active = hit call of the paper (q ≤ 0.05, log2 ratio ≤ -1)
Conditions in all cases: compound concentration: 200 uM; treatment time: 3 h
USP19 = target: T1, USP19 (UniProt O94966)
T1 sequence (whole entry): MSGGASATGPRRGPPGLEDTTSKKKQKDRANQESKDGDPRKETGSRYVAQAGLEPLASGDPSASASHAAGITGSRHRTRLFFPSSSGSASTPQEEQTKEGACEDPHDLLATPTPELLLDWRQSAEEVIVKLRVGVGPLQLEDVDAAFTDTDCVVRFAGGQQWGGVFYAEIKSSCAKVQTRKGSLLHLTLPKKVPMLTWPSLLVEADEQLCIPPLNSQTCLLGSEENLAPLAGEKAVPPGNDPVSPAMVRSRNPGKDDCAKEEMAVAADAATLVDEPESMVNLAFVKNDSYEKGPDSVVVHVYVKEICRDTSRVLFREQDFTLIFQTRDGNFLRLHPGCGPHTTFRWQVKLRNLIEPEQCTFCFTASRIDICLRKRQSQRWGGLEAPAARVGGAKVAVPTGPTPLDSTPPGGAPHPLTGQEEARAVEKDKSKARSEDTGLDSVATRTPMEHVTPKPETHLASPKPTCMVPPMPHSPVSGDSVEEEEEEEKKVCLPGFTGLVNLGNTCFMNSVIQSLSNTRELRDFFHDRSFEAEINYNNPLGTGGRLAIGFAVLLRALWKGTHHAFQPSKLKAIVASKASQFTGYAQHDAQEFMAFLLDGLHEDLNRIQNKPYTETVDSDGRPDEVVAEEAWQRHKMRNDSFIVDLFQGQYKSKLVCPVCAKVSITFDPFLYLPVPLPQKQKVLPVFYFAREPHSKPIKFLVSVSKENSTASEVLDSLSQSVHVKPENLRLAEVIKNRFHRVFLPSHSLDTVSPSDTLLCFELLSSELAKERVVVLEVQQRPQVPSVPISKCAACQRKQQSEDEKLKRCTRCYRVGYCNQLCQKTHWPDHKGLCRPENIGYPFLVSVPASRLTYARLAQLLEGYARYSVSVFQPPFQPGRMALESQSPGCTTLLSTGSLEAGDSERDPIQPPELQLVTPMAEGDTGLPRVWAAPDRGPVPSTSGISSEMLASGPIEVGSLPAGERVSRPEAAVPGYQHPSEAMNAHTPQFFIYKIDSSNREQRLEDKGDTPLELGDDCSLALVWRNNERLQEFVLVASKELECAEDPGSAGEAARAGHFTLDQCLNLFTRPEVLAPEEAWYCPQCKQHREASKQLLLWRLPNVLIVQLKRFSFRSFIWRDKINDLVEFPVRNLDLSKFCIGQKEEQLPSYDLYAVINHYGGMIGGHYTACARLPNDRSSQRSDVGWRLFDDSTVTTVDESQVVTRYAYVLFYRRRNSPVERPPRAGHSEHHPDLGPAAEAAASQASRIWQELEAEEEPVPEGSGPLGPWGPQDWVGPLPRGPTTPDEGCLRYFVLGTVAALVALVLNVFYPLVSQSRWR
Method in brief: (§1)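 Labelled DUBs from HEK293T lysate were NeutrAvidin-enriched, digested with LysC and trypsin, and run by diaPASEF LC-MS/MS. Before that, each 495 µg sample in Tris/CHAPS/IGEPAL buffer with protease inhibitors was treated in triplicate with fragment at 200 µM or vehicle for 3 h, then with Biotin-Ahx-Ub-VS at 0.5 µM final for 1 h. Values are average log2 ratios of fragment over vehicle by unpaired t-test, based on global-median-normalised Spectronaut label-free quantities from proteins with ≥2 unique peptides.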

USP22 = target: T2, USP22 (UniProt Q9UPT9)
T2 sequence (whole entry): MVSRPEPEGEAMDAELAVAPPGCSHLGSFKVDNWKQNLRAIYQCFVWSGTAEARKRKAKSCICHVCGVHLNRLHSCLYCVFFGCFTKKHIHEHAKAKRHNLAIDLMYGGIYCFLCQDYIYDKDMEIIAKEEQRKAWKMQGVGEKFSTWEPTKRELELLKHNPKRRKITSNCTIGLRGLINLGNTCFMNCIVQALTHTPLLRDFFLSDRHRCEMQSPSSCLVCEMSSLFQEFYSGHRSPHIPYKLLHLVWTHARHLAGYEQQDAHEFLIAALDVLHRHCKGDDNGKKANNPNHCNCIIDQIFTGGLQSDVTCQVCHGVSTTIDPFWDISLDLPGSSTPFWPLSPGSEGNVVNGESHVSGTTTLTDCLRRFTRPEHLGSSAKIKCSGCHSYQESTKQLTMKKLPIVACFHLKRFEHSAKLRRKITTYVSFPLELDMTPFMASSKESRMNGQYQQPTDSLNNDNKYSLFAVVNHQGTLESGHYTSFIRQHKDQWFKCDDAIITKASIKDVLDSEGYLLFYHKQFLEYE
Method in brief: as §1

USP24 = USP24 (UniProt Q9UPU5)
Method in brief: as §1

USP25 = target: T3, USP25 (UniProt Q9UHP3)
T3 sequence (whole entry): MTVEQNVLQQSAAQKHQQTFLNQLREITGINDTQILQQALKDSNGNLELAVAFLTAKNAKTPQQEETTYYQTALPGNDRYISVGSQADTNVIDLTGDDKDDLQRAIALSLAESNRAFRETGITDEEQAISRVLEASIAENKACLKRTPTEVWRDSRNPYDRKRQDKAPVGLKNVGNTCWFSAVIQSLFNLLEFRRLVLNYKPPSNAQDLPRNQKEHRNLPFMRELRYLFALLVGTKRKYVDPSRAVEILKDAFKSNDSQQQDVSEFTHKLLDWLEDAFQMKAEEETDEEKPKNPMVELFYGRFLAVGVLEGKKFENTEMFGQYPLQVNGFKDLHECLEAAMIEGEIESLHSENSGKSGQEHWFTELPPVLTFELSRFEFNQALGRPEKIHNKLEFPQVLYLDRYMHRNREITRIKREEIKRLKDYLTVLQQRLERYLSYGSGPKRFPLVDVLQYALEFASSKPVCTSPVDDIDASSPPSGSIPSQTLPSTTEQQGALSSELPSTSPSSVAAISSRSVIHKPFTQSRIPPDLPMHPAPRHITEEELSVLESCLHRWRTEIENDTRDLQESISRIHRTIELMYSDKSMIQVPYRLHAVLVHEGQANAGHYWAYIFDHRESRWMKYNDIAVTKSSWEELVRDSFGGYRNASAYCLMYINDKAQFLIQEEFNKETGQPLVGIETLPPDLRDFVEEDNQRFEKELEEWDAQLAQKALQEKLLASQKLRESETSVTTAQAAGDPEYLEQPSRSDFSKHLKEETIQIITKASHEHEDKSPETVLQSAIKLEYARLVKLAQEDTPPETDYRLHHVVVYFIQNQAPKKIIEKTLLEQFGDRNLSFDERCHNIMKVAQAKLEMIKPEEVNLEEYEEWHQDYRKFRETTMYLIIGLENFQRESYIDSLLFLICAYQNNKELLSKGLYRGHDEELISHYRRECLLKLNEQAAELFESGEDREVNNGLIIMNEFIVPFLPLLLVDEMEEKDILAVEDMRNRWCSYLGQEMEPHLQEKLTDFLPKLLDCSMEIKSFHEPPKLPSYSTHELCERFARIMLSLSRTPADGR
Method in brief: as §1

USP28 = target: T4, USP28 (UniProt Q96RU2)
T4 sequence (whole entry): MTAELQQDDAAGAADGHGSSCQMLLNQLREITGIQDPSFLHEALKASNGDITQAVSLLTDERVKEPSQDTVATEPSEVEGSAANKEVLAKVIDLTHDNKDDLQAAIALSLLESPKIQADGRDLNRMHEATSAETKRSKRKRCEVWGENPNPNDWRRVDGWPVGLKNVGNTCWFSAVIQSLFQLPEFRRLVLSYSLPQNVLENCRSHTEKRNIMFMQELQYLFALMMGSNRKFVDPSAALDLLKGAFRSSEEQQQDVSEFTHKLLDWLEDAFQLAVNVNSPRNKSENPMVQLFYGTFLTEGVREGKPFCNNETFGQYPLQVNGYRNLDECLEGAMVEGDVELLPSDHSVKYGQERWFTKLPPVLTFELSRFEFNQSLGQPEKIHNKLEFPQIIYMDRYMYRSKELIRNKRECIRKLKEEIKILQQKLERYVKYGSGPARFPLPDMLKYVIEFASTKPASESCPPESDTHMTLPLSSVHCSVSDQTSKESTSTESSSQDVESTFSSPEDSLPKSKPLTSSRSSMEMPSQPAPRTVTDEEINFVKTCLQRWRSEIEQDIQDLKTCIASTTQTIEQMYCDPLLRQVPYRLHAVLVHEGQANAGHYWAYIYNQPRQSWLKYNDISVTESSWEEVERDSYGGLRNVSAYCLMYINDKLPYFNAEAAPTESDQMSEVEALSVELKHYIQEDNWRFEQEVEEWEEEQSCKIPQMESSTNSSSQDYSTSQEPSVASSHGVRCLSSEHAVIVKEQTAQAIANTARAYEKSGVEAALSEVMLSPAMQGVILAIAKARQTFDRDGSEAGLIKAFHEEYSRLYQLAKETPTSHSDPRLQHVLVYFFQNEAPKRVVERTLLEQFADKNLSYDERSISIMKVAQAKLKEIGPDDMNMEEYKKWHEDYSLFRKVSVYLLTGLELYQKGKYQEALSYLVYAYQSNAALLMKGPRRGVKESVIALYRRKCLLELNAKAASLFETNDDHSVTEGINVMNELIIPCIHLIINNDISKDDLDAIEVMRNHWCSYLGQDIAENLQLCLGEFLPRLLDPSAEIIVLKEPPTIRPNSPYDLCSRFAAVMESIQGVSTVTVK
Method in brief: as §1

Measured: log2 ratio of Biotin-Ahx-Ub-VS probe labelling

Chain of USP24 (Q9UPU5 whole entry): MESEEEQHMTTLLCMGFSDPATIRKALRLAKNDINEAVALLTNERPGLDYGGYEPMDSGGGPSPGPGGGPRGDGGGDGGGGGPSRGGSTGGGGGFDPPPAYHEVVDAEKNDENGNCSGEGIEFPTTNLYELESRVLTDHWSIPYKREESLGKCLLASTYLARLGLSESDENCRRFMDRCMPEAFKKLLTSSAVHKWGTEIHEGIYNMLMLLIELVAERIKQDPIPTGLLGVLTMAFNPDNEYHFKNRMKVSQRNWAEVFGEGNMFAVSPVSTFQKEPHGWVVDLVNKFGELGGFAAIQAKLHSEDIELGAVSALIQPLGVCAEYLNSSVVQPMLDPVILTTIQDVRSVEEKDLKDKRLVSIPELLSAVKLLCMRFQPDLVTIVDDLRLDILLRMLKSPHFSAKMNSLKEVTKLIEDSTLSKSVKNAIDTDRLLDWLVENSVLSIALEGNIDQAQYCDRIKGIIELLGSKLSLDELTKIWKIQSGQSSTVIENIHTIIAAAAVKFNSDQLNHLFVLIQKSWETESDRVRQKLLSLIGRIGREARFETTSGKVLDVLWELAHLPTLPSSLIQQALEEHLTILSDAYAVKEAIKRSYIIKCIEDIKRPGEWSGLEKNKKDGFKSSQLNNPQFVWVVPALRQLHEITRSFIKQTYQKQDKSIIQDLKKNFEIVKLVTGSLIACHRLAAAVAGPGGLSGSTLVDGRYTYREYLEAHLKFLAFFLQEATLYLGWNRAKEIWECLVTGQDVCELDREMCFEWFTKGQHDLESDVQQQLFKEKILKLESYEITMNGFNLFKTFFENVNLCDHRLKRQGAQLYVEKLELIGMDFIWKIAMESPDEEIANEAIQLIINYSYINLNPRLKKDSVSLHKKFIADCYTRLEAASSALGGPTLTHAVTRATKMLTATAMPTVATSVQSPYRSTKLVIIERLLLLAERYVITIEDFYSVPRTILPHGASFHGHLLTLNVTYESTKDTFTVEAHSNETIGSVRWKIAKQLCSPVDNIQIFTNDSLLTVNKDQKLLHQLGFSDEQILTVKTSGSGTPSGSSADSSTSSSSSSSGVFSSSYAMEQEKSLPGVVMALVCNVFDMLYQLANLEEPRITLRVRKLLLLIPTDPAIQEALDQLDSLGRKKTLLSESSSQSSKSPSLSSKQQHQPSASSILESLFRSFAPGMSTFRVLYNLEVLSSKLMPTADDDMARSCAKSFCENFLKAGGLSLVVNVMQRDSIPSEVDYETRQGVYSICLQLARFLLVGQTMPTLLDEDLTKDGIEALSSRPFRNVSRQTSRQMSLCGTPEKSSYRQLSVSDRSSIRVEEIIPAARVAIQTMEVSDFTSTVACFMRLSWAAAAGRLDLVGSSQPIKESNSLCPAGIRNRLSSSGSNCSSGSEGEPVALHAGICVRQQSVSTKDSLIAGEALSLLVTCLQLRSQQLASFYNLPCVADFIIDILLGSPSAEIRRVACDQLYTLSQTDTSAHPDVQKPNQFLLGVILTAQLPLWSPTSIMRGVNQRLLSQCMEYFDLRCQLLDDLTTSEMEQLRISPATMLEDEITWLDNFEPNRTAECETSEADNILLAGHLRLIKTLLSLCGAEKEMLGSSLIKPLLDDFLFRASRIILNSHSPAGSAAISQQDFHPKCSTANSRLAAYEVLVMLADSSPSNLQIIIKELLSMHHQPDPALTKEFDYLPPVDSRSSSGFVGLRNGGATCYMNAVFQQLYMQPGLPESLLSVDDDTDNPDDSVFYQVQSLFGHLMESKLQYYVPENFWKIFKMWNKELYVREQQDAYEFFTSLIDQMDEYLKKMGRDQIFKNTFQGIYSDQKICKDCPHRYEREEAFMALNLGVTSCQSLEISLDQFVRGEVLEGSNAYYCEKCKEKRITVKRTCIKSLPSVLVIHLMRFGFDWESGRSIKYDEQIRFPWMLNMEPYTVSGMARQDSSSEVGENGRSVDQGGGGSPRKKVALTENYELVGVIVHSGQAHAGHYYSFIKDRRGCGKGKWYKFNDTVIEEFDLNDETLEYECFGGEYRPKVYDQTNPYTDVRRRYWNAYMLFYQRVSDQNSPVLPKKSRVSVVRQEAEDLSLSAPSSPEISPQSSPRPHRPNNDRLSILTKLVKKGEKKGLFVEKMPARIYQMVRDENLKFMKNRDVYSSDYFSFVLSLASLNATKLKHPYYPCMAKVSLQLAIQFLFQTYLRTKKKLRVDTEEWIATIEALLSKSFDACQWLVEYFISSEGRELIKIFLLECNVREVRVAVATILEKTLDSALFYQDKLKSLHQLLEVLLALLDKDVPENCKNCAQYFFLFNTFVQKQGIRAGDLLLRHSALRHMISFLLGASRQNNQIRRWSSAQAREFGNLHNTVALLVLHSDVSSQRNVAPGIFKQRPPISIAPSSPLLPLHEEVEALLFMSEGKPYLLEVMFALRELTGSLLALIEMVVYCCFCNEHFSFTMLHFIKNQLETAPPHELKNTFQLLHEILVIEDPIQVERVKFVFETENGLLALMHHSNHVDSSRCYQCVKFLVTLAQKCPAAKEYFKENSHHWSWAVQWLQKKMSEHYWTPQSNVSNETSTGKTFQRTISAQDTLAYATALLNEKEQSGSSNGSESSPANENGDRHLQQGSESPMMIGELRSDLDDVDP

C#Cc1cccc(NC(=O)CCl)c1
inactive: USP19 -0.38 | USP22 -0.379 | USP24 -0.837 | USP25 -0.804 | USP28 -0.906
